Test results published in the supplement of paper PMC13380429.
Unmarked numbers belong to inactive results.

Tested on: Vero E6 infected with SARS-CoV-2
Experiment: inhibition of SARS-CoV-2 cytopathic effect; higher = more antiviral protection, active = above 15
Details: 48 h

SMILES	inhibition of SARS-CoV-2 cytopathic effect (1 nM) [%]	inhibition of SARS-CoV-2 cytopathic effect (8.33 nM) [%]	inhibition of SARS-CoV-2 cytopathic effect (100 nM) [%]	inhibition of SARS-CoV-2 cytopathic effect (833.33 nM)	inhibition of SARS-CoV-2 cytopathic effect (10000 nM)
CC1C=CC=CCCC=CC=CC=CC=CC(OC2OC(C)C(O)C(N)C2O)CC2OC(O)(CC(O)C(O)CCC(O)CC(O)CC(O)CC(=O)OC(C)C(C)C1O)CC(O)C2C(=O)O (stereo not given) [nystatin]	0.06	-1.74	-1.14	-1.11%	3.99%
O=P1(NCCCl)OCCCN1CCCl (stereo not given) [ifosfamide]	0.24	-2.31	0.48	0.22%	-0.05%
COc1ccc2c(c1)c(CC(=O)O)c(C)n2C(=O)c1ccc(Cl)cc1 [indomethacin]	-1.21	0.75	-0.25	0.83%	0.17%
Nc1nc(OCc2cc(Br)cs2)c2[nH]cnc2n1 [lomeguatrib]	-1	0	0.04	-0.89%	0.11%
CCOc1ccc(C(=O)OCCN(CC)CC)cc1 [parethoxycaine]	0.82	-3.01	-2.92	-0.3%	-0.09%
Cc1ccc(F)cc1C(=O)Nc1ccc(C(=O)N2Cc3cccn3Cc3ccccc32)c(Cl)c1 [lixivaptan]	-2.22	2.67	2	1.18%	-0.31%
C=CC(=O)N1CCN(C(=O)CNc2cc(I)c(Cl)cc2O)CC1 [K-Ras(G12C)-inhibitor-12]	3.63	2.32	7.62	24.7% (active)	30.4% (active)
O=C(O)CCn1c2c(c3ccccc31)C[C@H](NS(=O)(=O)c1ccc(F)cc1)CC2 [ramatroban]	-0.49	0.09	0.01	0.06%	2.02%
COc1ccc(/C=C/C(=O)/C=C(O)/C=C/c2ccc(OC)c(OC)c2)cc1OC	1.2	-0.13	3.36	5.15%	19.7% (active)
Cc1cc(O)c(C(=O)N[C@@H](C(=O)N[C@@H]2C(=O)N3C(C(=O)O)=C(CSc4nnnn4C)CS[C@H]23)c2ccc(O)cc2)cn1 [cefpiramide]	-0.65	-0.72	0.85	2.35%	3.6%
Ic1cncc(OC[C@@H]2CCN2)c1	0.24	-0.44	0.14	1.07%	-0.56%
Nc1nc2ccc(OC(F)(F)F)cc2s1 [riluzole]	-0.39	-3.06	0.81	3.82%	1.88%
CCOC(=O)Nc1cc2c(c(N)n1)N=C(c1ccccc1)[C@H](C)N2 [mivobulin]	3.19	0.16	1.34	1.06%	-0.59%
Cc1ccc(NC(=O)Nc2cc(C(F)(F)F)ccc2F)cc1Nc1ccc2c(c1)NC(=O)/C2=C\c1ccc[nH]1	5.12	5.28	5.34	7.91%	4.87%
O=C(O)Cc1ccc(OCc2ccccc2)c(Cl)c1 [benzofenac]	-0.05	4.15	1.74	1.88%	0.27%
Nc1ncc2c(n1)CC(c1ccco1)CC2=O (stereo not given)	2.9	3.51	2.68	4.74%	3.17%
CC(C)(Cc1ccc2ccccc2c1)NC[C@@H](O)COc1cccc(Cl)c1C#N	-1.61	0.41	0.1	2.49%	62.5% (active)
